Source: PubChem
An excerpt weighted towards active compounds, which were near 3.1% of everything screened.
GLS inhibitor – blocks human kidney-isoform glutaminase activity | O94925 | GLS enzymatic activity, qHTS titration | Potency, µM (series often up to 45.5 µM), actives largely listed as inhibitors | hit rate 0.21% among 410,000 | AID 624170
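Assay buffer: 45 mM KH2PO4 pH 8.2, 0.02% Tween-20. hKGA acts on L-glutamine (1 mM solution added); product glutamate is reported by an oxidase/peroxidase Amplex Red coupling, with fluorescence taken at baseline and 30 min.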
VDR inhibitor – inhibitors of human vitamin D receptor. VDR-SRC2-3 peptide fluorescence polarization, 2 h. Potency, µM, most hits filed as inhibitors. hit rate 0.93% among 400,000. AID 504847
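FP read-out; VDR + SRC2-3 coactivator peptide; 23 nl compound by pintool; 2 h RT incubation; reagents held at 4 deg C, protected from light.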
KAT2A inh – GCN5L2 (KAT2A) acetyltransferase inhibition | Q92830 | GCN5L2 HAT assay, ThioGlo1 CoA-SH fluorescence | Potency, µM (top dose mostly 58.9 µM), usual class: inhibitors | hit rate 0.21% among 390,000
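Titration-based screen in which CoA formation is detected via maleimide probe ThioGlo1 (50uM) turning fluorescent on thiol reaction; substrates H3(1-25) 75uM and acetyl-CoA 70uM, GCN5L2 20nM, 20 min incubation at room temperature.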
PI4K2A block – PI4K2A (human) kinase inhibition; Q9BTU6; purified PI4K2A, ADP-Glo luminescence, 1 h; stronger effect = lower value; activity change, negative = inhibition, % at 76.9 µM; hit rate 0.13% among 420,000; in the data active = activity change below about -50%; inconclusive = mostly about -30% to -49%
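In this quantitative HTS, ADP production by PI4K2A was quantified luminescently after 1 h at ambient temperature; 100 microM adenosine served as plate-quality control.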
PLK1 PBD inh – PLK1 (human) polo-box domain binding inhibition | P53350 | hit rate 2.8% among 360,000 | Plk1 PBD binding of FITC phosphopeptide, fluorescence polarization | Potency, µM, actives largely listed as inhibitors; also: series mostly up to about 57 µM; nearly all actives have a fitted effect of over 65% in size
Target sequence (P53350 whole entry, looked up, the tested form may be a part): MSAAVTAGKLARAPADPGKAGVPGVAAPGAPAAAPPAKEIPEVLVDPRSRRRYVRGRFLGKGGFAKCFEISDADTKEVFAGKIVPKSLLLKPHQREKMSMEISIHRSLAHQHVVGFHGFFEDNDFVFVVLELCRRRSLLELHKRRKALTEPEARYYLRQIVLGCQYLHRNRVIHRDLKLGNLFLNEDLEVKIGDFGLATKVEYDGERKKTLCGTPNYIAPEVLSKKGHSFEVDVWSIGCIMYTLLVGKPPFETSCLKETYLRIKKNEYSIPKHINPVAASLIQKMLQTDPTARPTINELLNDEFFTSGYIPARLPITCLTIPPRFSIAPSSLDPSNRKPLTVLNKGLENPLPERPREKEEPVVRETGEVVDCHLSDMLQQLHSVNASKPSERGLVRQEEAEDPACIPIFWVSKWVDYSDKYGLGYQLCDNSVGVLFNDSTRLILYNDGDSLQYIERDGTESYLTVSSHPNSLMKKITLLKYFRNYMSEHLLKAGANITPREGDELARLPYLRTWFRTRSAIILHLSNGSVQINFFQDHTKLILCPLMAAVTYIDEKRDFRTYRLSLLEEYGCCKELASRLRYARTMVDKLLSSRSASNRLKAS
Each line names hits and unclear results; the compound was inactive in the other large screens. Unless noted, calls follow the shape of the dose curve; as a rule, active = well fitted curve in the direction sought with a large enough effect; inconclusive = small, poorly fitted or top-dose-only effect, or another doubt; inactive = no such curve, though single readings can be large; an effect the other way counts as inactive or inconclusive.

O=S1(=O)c2c(cccc2N2CCC[C@H]2CO)OCCCN1C1CC1	none (no result: GLS inhibitor, VDR inhibitor, KAT2A inh, PLK1 PBD inh)
COc1ccc(C(=O)OCC2CC(c3ccccc3)=NO2)cc1OC (centres undefined)	GLS inhibitor inconclusive, VDR inhibitor inconclusive, PLK1 PBD inh 11µM
Nc1[nH]c(C(=O)c2ccccc2)c(-c2ccc(Cl)cc2Cl)c1C(=O)NCCC1=CCCCC1	none (no result: GLS inhibitor, VDR inhibitor, KAT2A inh, PLK1 PBD inh)
CC(C)C(=O)N1CCC(Oc2cccnc2)CC1	none (no result: GLS inhibitor, VDR inhibitor, KAT2A inh, PLK1 PBD inh)
Fc1ccc(/C=N/n2cnn(Cc3ccccc3Cl)c2=S)cc1	VDR inhibitor inconclusive, PLK1 PBD inh 24µM
CC(C)C[C@@H](CC(=O)N[C@@H](CCCN)CC(=O)N[C@@H]1CCCC[C@H]1C(=O)N[C@H](CC(=O)N[C@@H](CCC(=O)O)CC(=O)O)Cc1c[nH]c2ccccc12)NC(=O)[C@@H]1CNCC[C@H]1N	none (no result: GLS inhibitor, KAT2A inh, PI4K2A block, PLK1 PBD inh)
O=C(CN1CCOCC1)Nc1cc(C(F)(F)F)ccc1Cl	VDR inhibitor inconclusive, PLK1 PBD inh 21µM
O=C(Nc1ccc2nc3n(c(=O)c2c1)CCCCC3)c1c(F)ccc([N+](=O)[O-])c1F	VDR inhibitor inconclusive, PLK1 PBD inh 24µM
NC(=O)C1CCN(c2nc(-c3ccc(Oc4ccccc4)cc3)cs2)CC1	none (no result: GLS inhibitor, VDR inhibitor, KAT2A inh, PLK1 PBD inh)
COC(=O)[C@@H]1[C@H](O[Si](C)(C)C(C)(C)C)C2OC2C[C@H]1S(=O)(=O)c1ccccc1 (some centres undefined)	none (no result: GLS inhibitor, VDR inhibitor, KAT2A inh, PLK1 PBD inh)
COCC1=C(C(=O)OC(C)OC(=O)OC(C)C)N2C(=O)C(NC(=O)/C(=N/OC)c3csc(N)n3)[C@H]2SC1 (some centres undefined)	none (no result: VDR inhibitor, KAT2A inh, PI4K2A block, PLK1 PBD inh)
O=C(CSc1nnc(-c2ccc(Cl)cc2)n1Cc1ccco1)Nc1ccc(S(=O)(=O)Nc2nccs2)cc1	none (no result: GLS inhibitor, VDR inhibitor, KAT2A inh, PLK1 PBD inh)
O=c1c2c(-c3ccco3)csc2nc(SCc2cn3cccnc3n2)n1-c1ccccc1	PI4K2A block -58.2, PLK1 PBD inh 23.8µM
c1ccc2c(c1)nnn2Cc1nnc2sc(-c3ccncc3)nn12	PLK1 PBD inh 32µM
CCCCCCCC#Cc1ccccc1/C=N/S(=O)c1ccc(C)cc1 (centres undefined)	GLS inhibitor inconclusive, VDR inhibitor inconclusive, KAT2A inh inconclusive, PLK1 PBD inh 15µM
COc1cccc(C(C)=NNc2ccc([N+](=O)[O-])cc2[N+](=O)[O-])c1OC	none (no result: VDR inhibitor, KAT2A inh)
COc1cc2cc3c(N)c(C(=O)Nc4sc(C)c(C)c4C#N)sc3nc2cc1OC	PI4K2A block -50.3
COc1cc(CNCc2ccncc2)cc(Br)c1OCc1ccccc1F	none
CN1CCN(c2ccc3c(c2)Oc2ccccc2CN(Cc2cn(Cc4cccc(C(F)(F)F)c4)nn2)S3(=O)=O)CC1	none (no result: GLS inhibitor, VDR inhibitor, KAT2A inh, PLK1 PBD inh)
CCc1cc(C(=O)N2CCCC(CCC(=O)NCc3cccc(OC)c3)C2)no1 (centres undefined)	none
COC(=O)c1cccc(Cn2nc(C)c([N+](=O)[O-])c2C)c1	PLK1 PBD inh 21µM
Cc1cc(N/N=C/c2ccccc2O)c2ccccc2n1	KAT2A inh inconclusive
COC(=O)CCN(C)CCC(=O)OC	none
Cc1cc2c(c(SCC(N)=O)n1)C(=O)OC2	PLK1 PBD inh 30µM
O=C(N[C@H]1C[C@@H]2O[C@H](CO)CC[C@@H]2O[C@@H]1CCc1ccc(-c2cccnc2)cc1)c1cccc(F)c1	none (no result: GLS inhibitor, VDR inhibitor, KAT2A inh, PLK1 PBD inh)
O=C1CN(c2ccccc2)C(=S)N1C(=O)c1ccccc1	PLK1 PBD inh 27µM
CCOc1cc(CNc2ccc(O)cc2)cc(Br)c1OCc1ccccc1F	VDR inhibitor 79µM, PI4K2A block inconclusive
COc1ccc(Br)cc1C=NNC(=O)c1ccncc1	none (no result: GLS inhibitor, VDR inhibitor, KAT2A inh, PLK1 PBD inh)
O=[N+]([O-])/C=C\c1ccc(N2CCOCC2)cc1	VDR inhibitor 25µM, PLK1 PBD inh 30µM (no result: KAT2A inh)
Cc1ccc2c(CC(=O)Nc3ccc(S(=O)(=O)N4CCCCC4)cc3)coc2c1C	none (no result: PLK1 PBD inh)
CS(=O)c1ccccc1-c1nc(-c2cccc(Cl)c2)no1 (centres undefined)	PLK1 PBD inh 27µM
CCCOC(=O)c1cc(-c2ccc(/C=C3/C(=O)N(C)C(=O)C(C#N)=C3C)o2)ccc1Cl	VDR inhibitor 50µM, PLK1 PBD inh 19µM (no result: KAT2A inh)
Cc1ccc(C2CCC3(CCC(=O)N3CCO)CC2)cc1 (centres undefined)	none (no result: GLS inhibitor, VDR inhibitor, KAT2A inh, PLK1 PBD inh)
Cc1nc(N2CCN(Cc3ccc4c(c3)OCO4)CC2)[nH]c(=O)c1C	none
